Measured values: the supplement of paper PMC4466140

B1: unnamed (peptide)
chain: LYKRKPILLPDPKPL

Each binder was assayed against AgAbp1 (assay: SPOT peptide array binding signal intensity (averaged, normalized) (arbitrary units (background-subtracted, floor 0; scale differs between SH3 domains)); higher = stronger binding of the SH3 domain to the peptide).
Protocol: (§1)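 GST-tagged SH3 domains from S. cerevisiae (Sc), A. gossypii (Ag), C. albicans (Ca) and S. pombe (Sp) were incubated at 10 ug/ml overnight at 4 C on cellulose SPOT membranes carrying 292 synthetic 15-mer peptides mined from the S. cerevisiae proteome (cysteines replaced by serines). Binding was detected with anti-GST antibody, HRP secondary and chemiluminescence, quantified with Genespotter, and reported as normalized spot intensities averaged over biological replicates.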

Row | Binder | SPOT peptide array binding signal intensity
1 | B1 | 30.5

These binders were tested against AgBbc1 in the same assay as above.
Protocol: as §1

Row | Binder | SPOT peptide array binding signal intensity
2 | B1 | ≤ 0

The binders below were run against AgBem1-D1 in the same assay as above.
Protocol: as §1

Row | Binder | SPOT peptide array binding signal intensity
3 | B1 | ≤ 0

Each binder was assayed against AgBzz1-D1 in the same assay as above.
Protocol: as §1

Row | Binder | SPOT peptide array binding signal intensity
4 | B1 | 44

What follows are binders tested against AgBzz1-D2 in the same assay as above.
Protocol: as §1

Row | Binder | SPOT peptide array binding signal intensity
5 | B1 | 70

What follows are binders tested against AgCyk3 in the same assay as above.
Protocol: as §1

Row | Binder | SPOT peptide array binding signal intensity
6 | B1 | ≤ 0

What follows are binders tested against AgFus1 in the same assay as above.
Protocol: as §1

Row | Binder | SPOT peptide array binding signal intensity
7 | B1 | ≤ 0

These binders were tested against AgHof1 in the same assay as above.
Protocol: as §1

Row | Binder | SPOT peptide array binding signal intensity
8 | B1 | 11

These binders were tested against AgHse1 in the same assay as above.
Protocol: as §1

Row | Binder | SPOT peptide array binding signal intensity
9 | B1 | 93

The binders below were run against AgLsb1 in the same assay as above.
Protocol: as §1

Row | Binder | SPOT peptide array binding signal intensity
10 | B1 | 208

Each binder was assayed against AgLsb4 in the same assay as above.
Protocol: as §1

Row | Binder | SPOT peptide array binding signal intensity
11 | B1 | 1.5

What follows are binders tested against AgMyo5 in the same assay as above.
Protocol: as §1

Row | Binder | SPOT peptide array binding signal intensity
12 | B1 | ≤ 0

Each binder was assayed against AgNbp2 in the same assay as above.
Protocol: as §1

Row | Binder | SPOT peptide array binding signal intensity
13 | B1 | 4.5

What follows are binders tested against AgRvs167 in the same assay as above.
Protocol: as §1

Row | Binder | SPOT peptide array binding signal intensity
14 | B1 | ≤ 0

The binders below were run against AgSho1 in the same assay as above.
Protocol: as §1

Row | Binder | SPOT peptide array binding signal intensity
15 | B1 | ≤ 0

These binders were tested against AgSla1-D1-D2 in the same assay as above.
Protocol: as §1

Row | Binder | SPOT peptide array binding signal intensity
16 | B1 | 29

The binders below were run against AgSla1-D3 in the same assay as above.
Protocol: as §1

Row | Binder | SPOT peptide array binding signal intensity
17 | B1 | 9

Each binder was assayed against CaAbp1-D1 in the same assay as above.
Protocol: as §1

Row | Binder | SPOT peptide array binding signal intensity
18 | B1 | 292

These binders were tested against CaAbp1-D2 in the same assay as above.
Protocol: as §1

Row | Binder | SPOT peptide array binding signal intensity
19 | B1 | 140

The binders below were run against CaBbc1 in the same assay as above.
Protocol: as §1

Row | Binder | SPOT peptide array binding signal intensity
20 | B1 | 16.5

These binders were tested against CaBem1-D1 in the same assay as above.
Protocol: as §1

Row | Binder | SPOT peptide array binding signal intensity
21 | B1 | ≤ 0

Each binder was assayed against CaBzz1-D1 in the same assay as above.
Protocol: as §1

Row | Binder | SPOT peptide array binding signal intensity
22 | B1 | 150

What follows are binders tested against CaBzz1-D2 in the same assay as above.
Protocol: as §1

Row | Binder | SPOT peptide array binding signal intensity
23 | B1 | 40.8

The binders below were run against CaCyk3 in the same assay as above.
Protocol: as §1

Row | Binder | SPOT peptide array binding signal intensity
24 | B1 | 4

The binders below were run against CaFus1 in the same assay as above.
Protocol: as §1

Row | Binder | SPOT peptide array binding signal intensity
25 | B1 | 39

These binders were tested against CaHof1 in the same assay as above.
Protocol: as §1

Row | Binder | SPOT peptide array binding signal intensity
26 | B1 | 0.75

These binders were tested against CaHse1 in the same assay as above.
Protocol: as §1

Row | Binder | SPOT peptide array binding signal intensity
27 | B1 | ≤ 0

What follows are binders tested against CaLsb1 in the same assay as above.
Protocol: as §1

Row | Binder | SPOT peptide array binding signal intensity
28 | B1 | 228

These binders were tested against CaLsb4 in the same assay as above.
Protocol: as §1

Row | Binder | SPOT peptide array binding signal intensity
29 | B1 | ≤ 0

These binders were tested against CaMyo5 in the same assay as above.
Protocol: as §1

Row | Binder | SPOT peptide array binding signal intensity
30 | B1 | ≤ 0

These binders were tested against CaNbp2 in the same assay as above.
Protocol: as §1

Row | Binder | SPOT peptide array binding signal intensity
31 | B1 | 33

These binders were tested against CaRvs167 in the same assay as above.
Protocol: as §1

Row | Binder | SPOT peptide array binding signal intensity
32 | B1 | 7.67

These binders were tested against CaRvs167-3 in the same assay as above.
Protocol: as §1

Row | Binder | SPOT peptide array binding signal intensity
33 | B1 | 1.75

The binders below were run against CaSho1 in the same assay as above.
Protocol: as §1

Row | Binder | SPOT peptide array binding signal intensity
34 | B1 | ≤ 0

Each binder was assayed against CaSla1-D1-D2 in the same assay as above.
Protocol: as §1

Row | Binder | SPOT peptide array binding signal intensity
35 | B1 | 50

Each binder was assayed against CaSla1-D3 in the same assay as above.
Protocol: as §1

Row | Binder | SPOT peptide array binding signal intensity
36 | B1 | ≤ 0

The binders below were run against ScAbp1 in the same assay as above.
Protocol: as §1

Row | Binder | SPOT peptide array binding signal intensity
37 | B1 | 38

The binders below were run against ScBbc1 in the same assay as above.
Protocol: as §1

Row | Binder | SPOT peptide array binding signal intensity
38 | B1 | 2

What follows are binders tested against ScBem1-D1 in the same assay as above.
Protocol: as §1

Row | Binder | SPOT peptide array binding signal intensity
39 | B1 | 3

Each binder was assayed against ScBzz1-D1 in the same assay as above.
Protocol: as §1

Row | Binder | SPOT peptide array binding signal intensity
40 | B1 | 20.5

The binders below were run against ScBzz1-D2 in the same assay as above.
Protocol: as §1

Row | Binder | SPOT peptide array binding signal intensity
41 | B1 | 15.5

These binders were tested against ScCyk3 in the same assay as above.
Protocol: as §1

Row | Binder | SPOT peptide array binding signal intensity
42 | B1 | ≤ 0

These binders were tested against ScFus1 in the same assay as above.
Protocol: as §1

Row | Binder | SPOT peptide array binding signal intensity
43 | B1 | ≤ 0

These binders were tested against ScHof1 in the same assay as above.
Protocol: as §1

Row | Binder | SPOT peptide array binding signal intensity
44 | B1 | ≤ 0

These binders were tested against ScHse1 in the same assay as above.
Protocol: as §1

Row | Binder | SPOT peptide array binding signal intensity
45 | B1 | 267

What follows are binders tested against ScLsb1 in the same assay as above.
Protocol: as §1

Row | Binder | SPOT peptide array binding signal intensity
46 | B1 | 162

Each binder was assayed against ScLsb2 in the same assay as above.
Protocol: as §1

Row | Binder | SPOT peptide array binding signal intensity
47 | B1 | 838

What follows are binders tested against ScLsb3 in the same assay as above.
Protocol: as §1

Row | Binder | SPOT peptide array binding signal intensity
48 | B1 | 7

The binders below were run against ScLsb4 in the same assay as above.
Protocol: as §1

Row | Binder | SPOT peptide array binding signal intensity
49 | B1 | ≤ 0

These binders were tested against ScMyo3 in the same assay as above.
Protocol: as §1

Row | Binder | SPOT peptide array binding signal intensity
50 | B1 | ≤ 0

These binders were tested against ScMyo5 in the same assay as above.
Protocol: as §1

Row | Binder | SPOT peptide array binding signal intensity
51 | B1 | 0.5

These binders were tested against ScNbp2 in the same assay as above.
Protocol: as §1

Row | Binder | SPOT peptide array binding signal intensity
52 | B1 | 14.5

What follows are binders tested against ScPex13 in the same assay as above.
Protocol: as §1

Row | Binder | SPOT peptide array binding signal intensity
53 | B1 | ≤ 0

The binders below were run against ScRvs167 in the same assay as above.
Protocol: as §1

Row | Binder | SPOT peptide array binding signal intensity
54 | B1 | 16.7

What follows are binders tested against ScSho1 in the same assay as above.
Protocol: as §1

Row | Binder | SPOT peptide array binding signal intensity
55 | B1 | 62.5

Each binder was assayed against ScSla1-D1-D2 in the same assay as above.
Protocol: as §1

Row | Binder | SPOT peptide array binding signal intensity
56 | B1 | 135

Each binder was assayed against ScSla1-D3 in the same assay as above.
Protocol: as §1

Row | Binder | SPOT peptide array binding signal intensity
57 | B1 | 5

Each binder was assayed against SpAbp1-D1 in the same assay as above.
Protocol: as §1

Row | Binder | SPOT peptide array binding signal intensity
58 | B1 | 29

The binders below were run against SpBbc1 in the same assay as above.
Protocol: as §1

Row | Binder | SPOT peptide array binding signal intensity
59 | B1 | ≤ 0

These binders were tested against SpBzz1-D1 in the same assay as above.
Protocol: as §1

Row | Binder | SPOT peptide array binding signal intensity
60 | B1 | 188

Each binder was assayed against SpBzz1-D2 in the same assay as above.
Protocol: as §1

Row | Binder | SPOT peptide array binding signal intensity
61 | B1 | 0.5

What follows are binders tested against SpCyk3 in the same assay as above.
Protocol: as §1

Row | Binder | SPOT peptide array binding signal intensity
62 | B1 | ≤ 0

What follows are binders tested against SpHof1 in the same assay as above.
Protocol: as §1

Row | Binder | SPOT peptide array binding signal intensity
63 | B1 | 6.25

These binders were tested against SpHof1-2 in the same assay as above.
Protocol: as §1

Row | Binder | SPOT peptide array binding signal intensity
64 | B1 | 7.5

What follows are binders tested against SpHof1-3 in the same assay as above.
Protocol: as §1

Row | Binder | SPOT peptide array binding signal intensity
65 | B1 | 83

Each binder was assayed against SpHse1 in the same assay as above.
Protocol: as §1

Row | Binder | SPOT peptide array binding signal intensity
66 | B1 | 4

The binders below were run against SpLsb1 in the same assay as above.
Protocol: as §1

Row | Binder | SPOT peptide array binding signal intensity
67 | B1 | 19.8

These binders were tested against SpLsb4 in the same assay as above.
Protocol: as §1

Row | Binder | SPOT peptide array binding signal intensity
68 | B1 | ≤ 0

Each binder was assayed against SpMyo1 in the same assay as above.
Protocol: as §1

Row | Binder | SPOT peptide array binding signal intensity
69 | B1 | ≤ 0

Each binder was assayed against SpNbp2 in the same assay as above.
Protocol: as §1

Row | Binder | SPOT peptide array binding signal intensity
70 | B1 | 5.5

These binders were tested against SpPex13 in the same assay as above.
Protocol: as §1

Row | Binder | SPOT peptide array binding signal intensity
71 | B1 | ≤ 0

What follows are binders tested against SpRvs167 in the same assay as above.
Protocol: as §1

Row | Binder | SPOT peptide array binding signal intensity
72 | B1 | 12.3

Each binder was assayed against SpSla1-D1-D2 in the same assay as above.
Protocol: as §1

Row | Binder | SPOT peptide array binding signal intensity
73 | B1 | ≤ 0

Each binder was assayed against SpSla1-D3 in the same assay as above.
Protocol: as §1

Row | Binder | SPOT peptide array binding signal intensity
74 | B1 | ≤ 0
